In one assay the test system is CRL-7250. Put plainly: Cytotoxic Profiling of Annotated Libraries Using Quantitative High-Throughput Screening (AID 1296008). Also: potency is read from the fitted curve at half-maximal effect. As to max response: % is scaled to controls: 0 for no effect and ±100 for the full control effect. The note with it: Five cell lines viability, CellTiter-Glo ATP luminescence, 48-72 h; max response: stronger effect = lower value. A digest of the protocol: (§1)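 Cytotoxicity was measured as CellTiter-Glo ATP luminescence, read after 10 min at room temperature. Compound treatment of the cells lasted 48 or 72 hr at 37 degrees Celsius in a qHTS format.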
In general terms: ATP-based viability assays read luminescence as a measure of living cells.

The next assay concerns HEK293. Described as above. The settings on record: Five cell lines viability, CellTiter-Glo ATP luminescence, 48-72 h; max response: stronger effect = lower value. A digest of the protocol: as §1
The next assay has as its system HaCat. The description is as above. The note with it: Five cell lines viability, CellTiter-Glo ATP luminescence, 48-72 h; max response: stronger effect = lower value. The method, boiled down: as §1
A further assay concerns KB-3-1. The description is as above. The settings on record: Five cell lines viability, CellTiter-Glo ATP luminescence, 48-72 h; max response: stronger effect = lower value. The method, boiled down: as §1
A further assay relates to GB4. Put plainly: qHTS profiling for inhibitors of Plasmodium falciparum proliferation (AID 504749).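 Also: 0% = DMSO vehicle and full inhibition = artemisinin control.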 The settings on record: P. falciparum in erythrocytes, SYBR Green DNA, 72 h; series mostly up to 28.7 µM. The method, boiled down: (§2)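 In a 72 h erythrocytic culture (37 C, humidified, 5% CO2) at 2.5% hematocrit and 0.3% starting parasitemia, compounds were tested; SYBR Green I in detergent lysis buffer stained parasite DNA overnight.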
On the technique in general: qHTS replaces the single test concentration by a dilution series.

The subject of a further assay is HB3. The description is as above. The settings on record: P. falciparum in erythrocytes, SYBR Green DNA, 72 h; series mostly up to 28.7 µM. A digest of the protocol: as §2
In a further assay the test system is ICS. Described as above. The note with it: P. falciparum in erythrocytes, SYBR Green DNA, 72 h; series mostly up to 28.7 µM. The method, boiled down:
as §2

Another assay concerns JCK. Described as above. The settings on record: P. falciparum in erythrocytes, SYBR Green DNA, 72 h; series mostly up to 28.7 µM. The method, boiled down: as §2
For a further assay, the system named is N140. The assay is described as above. The settings on record: P. falciparum in erythrocytes, SYBR Green DNA, 72 h; series mostly up to 28.7 µM. A digest of the protocol:
as §2

For the next assay, the system named is P93_24. The description is as above. The note with it: P. falciparum in erythrocytes, SYBR Green DNA, 72 h; series mostly up to 28.7 µM. The method, boiled down:
as §2

The subject of a further assay is P94_40. Described as above. The settings on record: P. falciparum in erythrocytes, SYBR Green DNA, 72 h; series mostly up to 28.7 µM. The method, boiled down:
as §2

The test system of a further assay is PAD. The assay is described as above. The settings on record: P. falciparum in erythrocytes, SYBR Green DNA, 72 h; series mostly up to 28.7 µM. A digest of the protocol:
as §2

The test system of a further assay is PC15. The description is as above. The settings on record: P. falciparum in erythrocytes, SYBR Green DNA, 72 h; series mostly up to 28.7 µM. The method, boiled down:
as §2

The next assay has as its system PC26. The assay is described as above. The settings on record: P. falciparum in erythrocytes, SYBR Green DNA, 72 h; series mostly up to 28.7 µM. A digest of the protocol: as §2
For the next assay, the system named is PC49. The assay is described as above. The settings on record: P. falciparum in erythrocytes, SYBR Green DNA, 72 h; series mostly up to 28.7 µM. The method, boiled down:
as §2

The test system of the next assay is SC27B. The assay is described as above. The note with it: P. falciparum in erythrocytes, SYBR Green DNA, 72 h; series mostly up to 28.7 µM. A digest of the protocol: as §2
In the next assay the test system is TAB109. The description is as above. The note with it: P. falciparum in erythrocytes, SYBR Green DNA, 72 h; series mostly up to 28.7 µM. A digest of the protocol: as §2
For the next assay, the system named is TAB113. Described as above. The note with it: P. falciparum in erythrocytes, SYBR Green DNA, 72 h; series mostly up to 28.7 µM. The method, boiled down: as §2
The test system of a further assay is TAB165. The description is as above. The settings on record: P. falciparum in erythrocytes, SYBR Green DNA, 72 h; series mostly up to 28.7 µM. The method, boiled down:
as §2

The next assay has as its system W2. Described as above. The settings on record: P. falciparum in erythrocytes, SYBR Green DNA, 72 h; series mostly up to 28.7 µM. A digest of the protocol:
as §2

The values below come from PubChem BioAssay (NCATS).

Values joined by “and” are separate entries in the source; they are usually repeats but may differ in a detail not shown here. Equal entries are not always repeated. Records with an inconclusive call do not appear. Unmarked numbers belong to inactive results. Active and inactive are the calls of the source. Calls follow the shape of the dose curve; as a rule, active = well fitted inhibition curve with a large enough effect; inconclusive = small, poorly fitted or top-dose-only effect; inactive = flat fitted curve, though single readings scatter.
Also: nearly all actives have a fitted effect of over 60% in size.

For the compound `CCN(CCO)CCn1c(Cc2ccccc2)nc2c1c(=O)n(C)c(=O)n2C`, the max response in the assay with CRL-7250 is -2.16%; in the assay on HEK293 it was -6.17%; in the assay on KB-3-1 it was -17.3%. The result with HaCat was inactive.
Turning to `CCOC(=O)CC(SP(=S)(OC)OC)C(=O)OCC` (configuration not stated), the Potency entry with GB4, in the assay on HB3, in the assay with ICS, with JCK, in the assay on N140 and in the assay with P93_24 was “inactive” throughout. For the same compound, the Potency result in the assay with P94_40, in the assay with PAD, in the assay on PC15, in the assay on PC26, with PC49 and with SC27B was “inactive” in each case. Also, the Potency result with TAB109, with TAB113, in the assay with TAB165 and in the assay on W2 was “inactive” throughout. The max response is -3.52% in the assay on CRL-7250; -7.37% and 2.49% in the assay with HaCat; -10.3% and -23.1% in the assay on KB-3-1. In addition, the outcome with CRL-7250 and in the assay on HEK293 was inactive.
On to `CCCOC(=O)c1cncn1C(C)c1ccccc1` (configuration not stated), for which the max response was -1.16% in the assay on CRL-7250 and 1.16% in the assay with HEK293. The compound was classed as inactive in the assay on HaCat.
Take `COc1ccc2c3c1O[C@H]1[C@H](O)CC[C@H]4[C@@H](C2)N(C)CC[C@@]341`: the outcome with CRL-7250 and in the assay with HaCat was inactive. The max response in the assay with HEK293 was -4.59%; in the assay on KB-3-1, -6.57%.
For the compound `CCC(CC)(CNC(=O)CCCO)c1cccc(OC)c1`, the max response in the assay on CRL-7250 was 0.244%; with HEK293, -5.56%; in the assay on HaCat it was -1.8%.
For the compound `CC(C)(N)Cc1ccccc1Cl`, the result with CRL-7250, with HEK293 and with HaCat was inactive.
Turning to `COc1cccc2c1C(=O)c1c(O)c3c(c(O)c1C2=O)C[C@@](O)(C(=O)CO)CC3OC1CC(N2CCOC(OC)C2)C(O)C(C)O1` (some centres not stated), the Potency with CRL-7250 is 16.8 nM (active); with HEK293, 11.9 nM (active); in the assay with HaCat it was 21.1 nM (active).
Turning to `C=CCC1([C@H](C)CCC)C(=O)NC(=O)NC1=O`, the max response was 1.74% in the assay on CRL-7250, 1.82% in the assay with HEK293, -2.25% in the assay with HaCat and -1.57% in the assay on KB-3-1.
Take `C=CCC1(C(C)CC)C(=O)NC(=O)NC1=O` (configuration not stated): the outcome in the assay with CRL-7250 was inactive. Moreover, the values for the max response in the assay with HEK293 and with HaCat were 4.61% and 2.69%, respectively.
Turning to `COC(=O)[C@@H](N)CCCN/C(N)=N/[N+](=O)[O-]`, the result in the assay with CRL-7250 and in the assay with HEK293 was inactive. For the same compound, the max response is -19.5% with HaCat and -3.97% in the assay with KB-3-1.
Turning to `CN1C(=O)CCS(=O)(=O)C1c1ccc(Cl)cc1` (configuration not stated), the Potency entry in the assay with GB4, in the assay with HB3, with ICS, with JCK, in the assay on N140 and with P93_24 was “inactive” throughout. For the same compound, the Potency entry in the assay with P94_40, in the assay with PAD, with PC15, with PC26, with PC49 and in the assay on SC27B was “inactive” throughout. Further, the Potency result in the assay on TAB109, in the assay with TAB113 and with TAB165 was “inactive” in each case. For the same compound, the max response in the assay with CRL-7250 was -0.906% and -1.81%; with HEK293, -9.62%; in the assay with KB-3-1, -6.09% and -6.07%. Moreover, the compound was classed as inactive in the assay with HEK293 and in the assay with HaCat.
